Each structure is given as a SMILES string. Screen size: about 310,000 compounds; about 14,000 (4.5%) showed an effect of 50% or more. Effects have a minus sign here. Many of the other results were omitted from the sample, so strong results are more common in it than they were.
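Note: peak tail current of the secondary pulse compared with the same well before compound.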

human ether-à-go-go-related gene (hERG) potassium channel, sequence (Q12809 whole entry, looked up): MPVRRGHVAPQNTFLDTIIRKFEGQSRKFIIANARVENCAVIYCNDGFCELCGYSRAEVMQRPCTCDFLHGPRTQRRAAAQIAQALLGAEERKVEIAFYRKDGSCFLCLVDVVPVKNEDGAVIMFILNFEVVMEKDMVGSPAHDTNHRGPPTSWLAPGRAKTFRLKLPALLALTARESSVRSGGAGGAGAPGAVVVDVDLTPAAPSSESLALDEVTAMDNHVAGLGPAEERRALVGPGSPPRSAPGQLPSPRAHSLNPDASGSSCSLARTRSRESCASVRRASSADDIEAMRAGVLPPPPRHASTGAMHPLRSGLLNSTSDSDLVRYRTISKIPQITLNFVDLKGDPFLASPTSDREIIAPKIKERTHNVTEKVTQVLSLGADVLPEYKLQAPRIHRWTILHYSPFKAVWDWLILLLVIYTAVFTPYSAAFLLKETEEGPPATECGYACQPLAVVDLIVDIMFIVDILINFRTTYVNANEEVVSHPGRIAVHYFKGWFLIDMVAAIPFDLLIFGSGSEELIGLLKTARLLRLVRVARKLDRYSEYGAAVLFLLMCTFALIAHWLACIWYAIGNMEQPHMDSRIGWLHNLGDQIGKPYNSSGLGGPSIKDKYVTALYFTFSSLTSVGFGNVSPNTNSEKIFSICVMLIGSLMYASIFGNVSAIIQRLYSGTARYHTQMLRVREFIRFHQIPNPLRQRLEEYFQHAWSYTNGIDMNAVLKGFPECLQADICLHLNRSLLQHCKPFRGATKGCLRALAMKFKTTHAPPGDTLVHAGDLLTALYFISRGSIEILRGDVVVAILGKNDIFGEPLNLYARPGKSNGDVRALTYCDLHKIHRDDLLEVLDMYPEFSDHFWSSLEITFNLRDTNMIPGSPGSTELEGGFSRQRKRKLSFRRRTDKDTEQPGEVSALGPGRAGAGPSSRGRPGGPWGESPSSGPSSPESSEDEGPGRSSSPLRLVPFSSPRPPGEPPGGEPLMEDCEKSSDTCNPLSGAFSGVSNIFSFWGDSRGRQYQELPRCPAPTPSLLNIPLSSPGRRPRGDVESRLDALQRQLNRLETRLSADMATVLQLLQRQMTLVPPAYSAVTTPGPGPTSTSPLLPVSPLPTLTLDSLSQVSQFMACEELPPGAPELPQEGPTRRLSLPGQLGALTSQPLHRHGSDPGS

The experiment concerns the target human ether-à-go-go-related gene (hERG) potassium channel (human, UniProt Q12809). Nature of the experiment: primary screen, population patch clamp on CHO cells stably expressing hERG; higher = less effect of the substance.
With `Cc1[nH]n(-c2ccc([N+](=O)[O-])cc2)c(=O)c1C=NCCN1CCN(C(=O)c2ccc(F)cc2)CC1`, the “hERG current change (%, negative = inhibition) at 10uM” value is listed as -73.7%.
For `Cc1ccc(NC(=S)N2CCN(S(=O)(=O)c3ccccc3)CC2)cc1C`, the “hERG current change (%, negative = inhibition) at 10uM” value came to 11.6%.
The value for `CCOC(=O)C1=C(C)NC(=S)NC1c1ccc(-c2cccc(Cl)c2C)o1` (stereo not drawn) was 14.4%.
For `O=C(CN1C(=O)NC2(CCc3ccccc32)C1=O)NCC(=O)Nc1ccc(F)cc1` (stereo not drawn), the “hERG current change (%, negative = inhibition) at 10uM” value is recorded as 1.09%.
Turning to `COC(=O)C1=NN(c2cccc(C)c2)C2C(=O)N(c3ccccc3OC)C(=O)C12` (stereo not drawn), the “hERG current change (%, negative = inhibition) at 10uM” value was -4.79%.
Turning to `CC(C)[C@H](NC(=O)C1CC(=O)N(c2ccc(F)cc2)C1)C(=O)N1CCCCC1` (stereo partly drawn), the “hERG current change (%, negative = inhibition) at 10uM” value is recorded as 7.29%.
The value for `O=[N+]([O-])CC(=Nc1ccc(F)cc1)N/N=C\c1oc(O)c2ccccc12` was -0.338%; that for `Cc1cc(C)c(NC(=O)C2CCCN2CCOC(=O)c2cccc([N+](=O)[O-])c2)c(C)c1.Cl` (stereo not drawn) was -63.2%.
The value for `Cc1ccc(NC2=NCC(=O)N2C2CCCC2)cc1.Cl` was 14.7%.
Take `CCOc1cc(NC(=O)c2ccccn2)c(OCC)cc1NC(=O)c1cccc(C)c1`: the “hERG current change (%, negative = inhibition) at 10uM” value was 8.7%.
For `O=C(CSc1ccccn1)N1CCN(c2ccccc2)CC1`, the “hERG current change (%, negative = inhibition) at 10uM” value turned out to be 7.55%.
On to `Cc1ncc(CN2CCCC(C(=O)c3sccc3C)C2)s1` (stereo not drawn), for which the “hERG current change (%, negative = inhibition) at 10uM” value was 24.7%.
Take `CN(C)CCCN(C(=O)c1ccc(S(=O)(=O)N(C)Cc2ccccc2)cc1)c1nc2c(F)cccc2s1.Cl`: the “hERG current change (%, negative = inhibition) at 10uM” value amounted to -38.2%.
`OCCn1ccc(-c2ccccc2OCc2ccc(F)cc2)n1`: the “hERG current change (%, negative = inhibition) at 10uM” value is given as 4.9%.
Turning to `Cc1c(C(=O)O)oc2ccc(S(=O)(=O)NCCC3=CCCCC3)cc12`, the “hERG current change (%, negative = inhibition) at 10uM” value is 0.629%.
With `COc1ccc(NC(=O)CN(C)C(=O)c2ccc(NC3CC3)c([N+](=O)[O-])c2)cc1`, the “hERG current change (%, negative = inhibition) at 10uM” value was -72.8%.
For the compound `CCCN1C2=NCCN2c2ccccc21.Cl`, the “hERG current change (%, negative = inhibition) at 10uM” value is -9.75%.
Regarding `COCCN=C1N[C@@H](c2cccc(C(F)(F)F)c2)C(C(=O)OC)=C(C)N1Cc1ccccc1`, the “hERG current change (%, negative = inhibition) at 10uM” value is -11.9%.
As to `COC(=O)/C=C1/SC(=NC(=O)c2ccc(Cl)cc2)NC1=O`, the “hERG current change (%, negative = inhibition) at 10uM” value is reported as 26.7%.
Consider `O=C(N/N=C/c1ccccn1)c1ccccc1`, for which the “hERG current change (%, negative = inhibition) at 10uM” value is recorded as 2.75%.
The value for `CCN(CC)C(=O)c1ccc(NC(=O)Cn2nc(C)c3ccccc3c2=O)cc1` was -10.3%; that for `COc1cc(C(=S)N2CCCC2)ccc1OCC(N)=O` was 17.8%; that for `Cc1nc(NCc2cccnc2)c2c3c(sc2n1)CC(C)CC3` (stereo not drawn) was -25.1%.
For the compound `CCOC(=O)c1cc(-c2ccccc2C)n(CC2CC(c3cccc([N+](=O)[O-])c3)=NO2)n1` (stereo not drawn), the “hERG current change (%, negative = inhibition) at 10uM” value was 0.113%.
Consider `O=C(CN1C(=O)c2ccccc2C1=O)NCCOc1ccccc1`, for which the “hERG current change (%, negative = inhibition) at 10uM” value was found to be -2.09%.
Take `FC(F)(F)c1cccc(Cc2noc(CN3CCC(c4ccncc4)CC3)n2)c1`: the “hERG current change (%, negative = inhibition) at 10uM” value is on record as -66.2%.
`CCOC(=O)C1CCN(C(c2ccccn2)c2c(C)[nH]c3ccccc23)CC1` (stereo not drawn): the “hERG current change (%, negative = inhibition) at 10uM” value stood at -19.8%.
As for `O=C(CSc1nnc(-c2ccco2)o1)Nc1c(F)cccc1F`, the “hERG current change (%, negative = inhibition) at 10uM” value turned out to be -1.95%.
The value for `COc1ccc(C(CNC(=O)C2CC2)N(C)C)cc1` (stereo not drawn) was 1.52%.
As for `CC12CCC(=O)N1C(C(=O)Nc1ccc(SC(F)F)cc1)CS2` (stereo not drawn), the “hERG current change (%, negative = inhibition) at 10uM” value is given as -57.6%.
As for `O=C(CN(Cc1ccccc1)S(=O)(=O)c1ccc(Cl)cc1)NCC1CCCO1` (stereo not drawn), the figure is -9.79%.
For the compound `Cc1cccc(NC2=NC(C)(C)N=C(N)N2)c1C`, the “hERG current change (%, negative = inhibition) at 10uM” value is 16.5%.
With `COc1ccc(Cn2c(=N)c(C(=O)NCC3CCCO3)cc3c(=O)n4ccccc4nc32)cc1` (stereo not drawn), the “hERG current change (%, negative = inhibition) at 10uM” value was -82.2%.
Regarding `OCCCc1nc2n(n1)C(c1cccs1)C=C(c1ccccc1)N2` (stereo not drawn), the “hERG current change (%, negative = inhibition) at 10uM” value is -38.5%.
`CN(C)CCCN(C(=O)COc1ccccc1)c1nc2cc3c(cc2s1)OCCO3`: the “hERG current change (%, negative = inhibition) at 10uM” value was -45%.
The value for `CCOC(=O)c1c(-c2ccccc2)oc2cc(CN(C)C)c(O)c(CN(C)C)c12` was -41.5%; that for `CN1CCN(S(=O)(=O)c2cccc(C(=O)Nc3cc(C(F)(F)F)ccc3N3CCCC3)c2)CC1` was -1.41%; that for `CCN1CCCC1Cn1cnc2c([nH]c3ccc(Cl)cc32)c1=O` (stereo not drawn) was -76.5%.
As to `COc1ccc(NC(=O)CSc2nnc(C3CCCCC3)n2N)cc1OC`, the “hERG current change (%, negative = inhibition) at 10uM” value was found to be 21.9%.
With `Cc1ccc(C)c(N2CCN(C(=O)c3ccc(CS(=O)Cc4cccc(Cl)c4)o3)CC2)c1` (stereo not drawn), the “hERG current change (%, negative = inhibition) at 10uM” value is recorded as -6.6%.
With `CCN(CC)S(=O)(=O)c1cccc(-c2n[nH]c(=S)n2C)c1`, the “hERG current change (%, negative = inhibition) at 10uM” value is -51.8%.
`CCCCN(CCCC)CCNC(=O)CN1C(=O)COc2ccc(S(=O)(=O)N3CCC(C)CC3)cc21`: the “hERG current change (%, negative = inhibition) at 10uM” value was -66.5%.
For `CN(CC(=O)NCCCN1CCOCC1)S(=O)(=O)c1ccc(F)cc1`, the “hERG current change (%, negative = inhibition) at 10uM” value is listed as 15.4%.
`Cc1onc(-c2ccccc2Cl)c1C(=O)Oc1cc(N)n(S(=O)(=O)c2ccc(F)cc2)n1`: the “hERG current change (%, negative = inhibition) at 10uM” value came to -3.48%.
Regarding `CCCn1nc(C(=O)NCC2COc3ccccc3O2)c2ccccc2c1=O` (stereo not drawn), the “hERG current change (%, negative = inhibition) at 10uM” value is on record as -36.2%.

Source of the values: PMC4336329 (PLoS ONE, 2015).
